# From article PMC7862700, “An all-to-all approach to the identification of sequence-specific readers for epigenetic DNA modifications on cytosine”
# How the values were obtained:
# Experiment in all cases: DAPPL (digital affinity profiling via proximity ligation, sequencing); 10 mM Tris-HCl pH 7.5, 50 mM NaCl, 1 mM DTT, 4% glycerol, room temperature, 30 min; GST-TFs on glutathione beads, 16-mer random dsDNA library, 0.1% formaldehyde crosslink after washing; high values mean tight binding
# FEV = target: T1, FEV (Homo sapiens, UniProt Q99581 1-238); details: protein: recombinant; tags: N-terminal GST; dsDNA, one strand shown
# T1 sequence: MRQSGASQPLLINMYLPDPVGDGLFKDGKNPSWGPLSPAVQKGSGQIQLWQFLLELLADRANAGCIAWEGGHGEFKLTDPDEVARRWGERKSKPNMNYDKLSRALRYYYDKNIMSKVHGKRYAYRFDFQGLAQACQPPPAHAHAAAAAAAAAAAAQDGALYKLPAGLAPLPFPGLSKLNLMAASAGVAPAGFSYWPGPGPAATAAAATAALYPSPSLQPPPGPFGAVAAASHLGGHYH
# Outline: (§1)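 Human transcription factors were made in yeast as GST fusions, captured on glutathione beads and barcoded with DNA. With a tag-only sample included, the pool was incubated with 200 nmole of a random double-stranded 16-mer DNA library in Tris/NaCl/DTT/glycerol buffer at room temperature for 30 min, then crosslinked with 0.1% formaldehyde after washing, ligated by proximity, amplified and sequenced. For binding signal, each hexamer's read frequency for a factor is divided by its frequency for the tag-only sample.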
# ETV5 = ETV5 (Homo sapiens, UniProt P41161 1-510); details: protein: recombinant; tags: N-terminal GST; dsDNA, one strand shown
# Sequence of ETV5 (P41161 whole entry): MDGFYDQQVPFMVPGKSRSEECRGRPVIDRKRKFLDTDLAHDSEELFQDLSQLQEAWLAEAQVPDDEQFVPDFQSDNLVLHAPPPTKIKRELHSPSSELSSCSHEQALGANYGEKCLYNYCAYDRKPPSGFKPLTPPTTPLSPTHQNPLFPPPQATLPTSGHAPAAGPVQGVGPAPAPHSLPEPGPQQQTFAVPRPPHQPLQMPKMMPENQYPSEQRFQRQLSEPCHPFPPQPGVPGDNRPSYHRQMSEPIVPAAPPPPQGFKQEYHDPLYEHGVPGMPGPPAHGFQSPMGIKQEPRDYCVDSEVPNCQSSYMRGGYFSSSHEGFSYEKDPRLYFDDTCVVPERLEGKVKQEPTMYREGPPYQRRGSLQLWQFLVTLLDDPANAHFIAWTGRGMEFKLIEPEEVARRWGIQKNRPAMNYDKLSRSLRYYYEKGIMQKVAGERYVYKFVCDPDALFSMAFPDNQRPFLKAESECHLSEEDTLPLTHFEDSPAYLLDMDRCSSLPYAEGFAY
# Outline: as §1
# HSF1 = HSF1 (Homo sapiens, UniProt Q00613 1-529); details: protein: recombinant; tags: N-terminal GST; chain copies: 3; dsDNA, one strand shown
# Sequence of HSF1 (Q00613 whole entry): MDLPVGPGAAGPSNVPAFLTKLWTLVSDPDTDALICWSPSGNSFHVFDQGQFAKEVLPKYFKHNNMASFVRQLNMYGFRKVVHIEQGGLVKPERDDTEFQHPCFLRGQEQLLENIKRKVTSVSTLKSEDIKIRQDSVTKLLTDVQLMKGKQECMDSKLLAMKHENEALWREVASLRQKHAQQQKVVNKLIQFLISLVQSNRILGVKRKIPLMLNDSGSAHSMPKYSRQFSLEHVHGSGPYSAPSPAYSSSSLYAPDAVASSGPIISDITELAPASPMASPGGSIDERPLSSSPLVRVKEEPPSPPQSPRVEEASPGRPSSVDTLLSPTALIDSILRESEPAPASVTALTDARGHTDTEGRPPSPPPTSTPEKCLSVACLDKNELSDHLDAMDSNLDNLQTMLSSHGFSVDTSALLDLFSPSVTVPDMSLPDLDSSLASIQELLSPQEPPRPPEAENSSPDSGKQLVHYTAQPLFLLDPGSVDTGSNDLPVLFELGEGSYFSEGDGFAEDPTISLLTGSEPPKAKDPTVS
# Outline: as §1
# SPIC = target: T2, SPIC (Homo sapiens, UniProt Q8N5J4 1-248); details: protein: recombinant; tags: N-terminal GST; dsDNA, one strand shown
# T2 sequence: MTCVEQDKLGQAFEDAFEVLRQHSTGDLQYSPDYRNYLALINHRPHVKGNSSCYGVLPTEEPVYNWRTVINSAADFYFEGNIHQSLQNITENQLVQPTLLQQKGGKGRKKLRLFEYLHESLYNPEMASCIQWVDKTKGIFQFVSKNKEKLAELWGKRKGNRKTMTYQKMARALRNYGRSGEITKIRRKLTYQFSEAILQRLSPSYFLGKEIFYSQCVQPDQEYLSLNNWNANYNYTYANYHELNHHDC
# Outline: as §1
# ELF4 = ELF4 (Homo sapiens, UniProt Q99607 1-663); details: protein: recombinant; tags: N-terminal GST; dsDNA, one strand shown
# Sequence of ELF4 (Q99607 whole entry): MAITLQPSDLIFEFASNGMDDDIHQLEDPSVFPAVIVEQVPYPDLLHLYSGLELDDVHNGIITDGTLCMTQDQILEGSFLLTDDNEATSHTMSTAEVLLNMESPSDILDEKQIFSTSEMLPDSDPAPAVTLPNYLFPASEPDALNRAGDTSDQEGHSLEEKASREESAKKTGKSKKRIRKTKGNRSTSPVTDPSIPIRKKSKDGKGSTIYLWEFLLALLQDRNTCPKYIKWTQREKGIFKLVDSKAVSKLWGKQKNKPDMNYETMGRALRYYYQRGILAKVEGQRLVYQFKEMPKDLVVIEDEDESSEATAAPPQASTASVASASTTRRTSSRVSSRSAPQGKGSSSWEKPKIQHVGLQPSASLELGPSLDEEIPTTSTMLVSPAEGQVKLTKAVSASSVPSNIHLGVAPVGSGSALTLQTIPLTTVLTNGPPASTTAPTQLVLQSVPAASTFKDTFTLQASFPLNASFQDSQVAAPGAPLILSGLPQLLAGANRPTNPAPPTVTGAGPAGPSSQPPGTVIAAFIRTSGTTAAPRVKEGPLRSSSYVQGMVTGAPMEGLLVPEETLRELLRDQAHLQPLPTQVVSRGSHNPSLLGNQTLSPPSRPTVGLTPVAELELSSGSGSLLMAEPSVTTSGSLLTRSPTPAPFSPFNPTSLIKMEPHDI
# Outline: as §1
# ELK4 = target: T3, ELK4 (Homo sapiens, UniProt P28324-2 1-405); details: protein: recombinant; tags: N-terminal GST; dsDNA, one strand shown
# T3 sequence: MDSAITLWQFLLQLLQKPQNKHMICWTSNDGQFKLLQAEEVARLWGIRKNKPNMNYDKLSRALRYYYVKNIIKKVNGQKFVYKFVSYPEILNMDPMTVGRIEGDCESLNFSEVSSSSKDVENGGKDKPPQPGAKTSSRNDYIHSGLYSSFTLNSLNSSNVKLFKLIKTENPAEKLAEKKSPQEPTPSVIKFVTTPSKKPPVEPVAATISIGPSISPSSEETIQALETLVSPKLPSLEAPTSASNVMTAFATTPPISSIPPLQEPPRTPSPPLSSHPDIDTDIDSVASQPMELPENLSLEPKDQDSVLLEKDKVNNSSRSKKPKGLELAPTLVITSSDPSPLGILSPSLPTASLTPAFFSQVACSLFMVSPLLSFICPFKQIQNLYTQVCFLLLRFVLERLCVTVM
# Outline: as §1
# ETV2 = target: T4, ETV2 (Homo sapiens, UniProt O00321 1-342); details: protein: recombinant; tags: N-terminal GST; dsDNA, one strand shown
# T4 sequence: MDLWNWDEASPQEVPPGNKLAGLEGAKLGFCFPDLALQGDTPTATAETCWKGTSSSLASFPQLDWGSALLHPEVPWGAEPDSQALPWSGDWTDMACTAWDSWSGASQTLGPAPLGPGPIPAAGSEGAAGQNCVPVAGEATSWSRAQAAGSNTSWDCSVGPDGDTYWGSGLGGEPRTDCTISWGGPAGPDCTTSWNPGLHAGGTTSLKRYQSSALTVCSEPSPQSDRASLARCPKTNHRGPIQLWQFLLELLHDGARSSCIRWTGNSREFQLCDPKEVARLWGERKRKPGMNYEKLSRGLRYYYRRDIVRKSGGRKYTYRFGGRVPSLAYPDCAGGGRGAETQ
# Outline: as §1
# ELF3 = target: T5, ELF3 (Homo sapiens, UniProt P78545 1-371); details: protein: recombinant; tags: N-terminal GST; dsDNA, one strand shown
# T5 sequence: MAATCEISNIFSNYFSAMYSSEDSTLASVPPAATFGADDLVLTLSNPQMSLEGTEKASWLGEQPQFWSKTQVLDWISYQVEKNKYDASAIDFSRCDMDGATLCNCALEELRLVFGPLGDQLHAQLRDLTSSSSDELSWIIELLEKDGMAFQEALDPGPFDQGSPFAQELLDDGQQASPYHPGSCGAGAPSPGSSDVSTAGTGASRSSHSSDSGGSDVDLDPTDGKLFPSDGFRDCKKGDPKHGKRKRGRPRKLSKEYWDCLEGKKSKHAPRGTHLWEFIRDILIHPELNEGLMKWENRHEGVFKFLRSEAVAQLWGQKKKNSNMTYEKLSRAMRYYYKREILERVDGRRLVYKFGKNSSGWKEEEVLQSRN
# Outline: as §1
# CRX = CRX (Homo sapiens, UniProt O43186 1-299); details: protein: recombinant; tags: N-terminal GST; dsDNA, one strand shown
# Sequence of CRX (O43186 whole entry): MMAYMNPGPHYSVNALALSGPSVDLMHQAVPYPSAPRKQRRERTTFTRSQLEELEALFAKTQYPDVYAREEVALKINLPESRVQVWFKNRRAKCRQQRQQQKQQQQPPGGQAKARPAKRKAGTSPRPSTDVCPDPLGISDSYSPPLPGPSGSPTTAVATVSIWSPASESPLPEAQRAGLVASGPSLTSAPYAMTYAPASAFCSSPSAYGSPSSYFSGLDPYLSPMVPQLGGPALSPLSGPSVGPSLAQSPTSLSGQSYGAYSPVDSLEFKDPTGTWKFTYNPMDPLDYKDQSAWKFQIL
# Outline: as §1
# ETV1 = ETV1 (Homo sapiens, UniProt P50549 1-477); details: protein: recombinant; tags: N-terminal GST; dsDNA, one strand shown
# Sequence of ETV1 (P50549 whole entry): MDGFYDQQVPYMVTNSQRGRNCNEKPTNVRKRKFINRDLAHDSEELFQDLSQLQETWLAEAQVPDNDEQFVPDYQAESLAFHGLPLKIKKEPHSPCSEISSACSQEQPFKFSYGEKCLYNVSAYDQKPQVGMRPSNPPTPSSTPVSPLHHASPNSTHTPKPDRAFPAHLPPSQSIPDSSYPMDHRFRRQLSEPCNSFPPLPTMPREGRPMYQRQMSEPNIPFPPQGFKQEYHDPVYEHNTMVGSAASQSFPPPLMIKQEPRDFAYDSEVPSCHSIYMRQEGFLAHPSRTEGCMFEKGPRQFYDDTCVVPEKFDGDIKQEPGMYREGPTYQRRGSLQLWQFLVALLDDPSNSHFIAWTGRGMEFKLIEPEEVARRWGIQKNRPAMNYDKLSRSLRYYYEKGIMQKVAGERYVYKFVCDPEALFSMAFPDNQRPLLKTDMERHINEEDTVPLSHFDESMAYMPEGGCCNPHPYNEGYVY
# Outline: as §1
# ERF = target: T6, ERF (Homo sapiens, UniProt P50548 1-548); details: protein: recombinant; tags: N-terminal GST; dsDNA, one strand shown
# T6 sequence: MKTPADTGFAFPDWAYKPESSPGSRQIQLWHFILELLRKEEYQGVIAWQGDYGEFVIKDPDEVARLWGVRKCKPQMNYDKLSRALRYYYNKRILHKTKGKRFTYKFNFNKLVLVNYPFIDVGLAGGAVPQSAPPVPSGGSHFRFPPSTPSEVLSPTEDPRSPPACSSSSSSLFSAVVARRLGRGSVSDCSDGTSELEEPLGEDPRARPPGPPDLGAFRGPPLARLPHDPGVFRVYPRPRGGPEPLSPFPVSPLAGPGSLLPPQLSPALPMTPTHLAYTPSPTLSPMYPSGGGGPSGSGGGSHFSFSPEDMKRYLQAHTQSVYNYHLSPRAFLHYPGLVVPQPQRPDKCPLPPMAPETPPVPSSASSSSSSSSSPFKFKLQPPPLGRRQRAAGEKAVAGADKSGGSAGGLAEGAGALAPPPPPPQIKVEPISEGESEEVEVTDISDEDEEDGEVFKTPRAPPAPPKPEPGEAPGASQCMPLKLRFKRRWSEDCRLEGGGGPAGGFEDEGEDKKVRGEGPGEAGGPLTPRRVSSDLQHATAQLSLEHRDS
# Outline: as §1
# ETV3L = target: T7, ETV3L (Homo sapiens, UniProt Q6ZN32 1-361); details: protein: recombinant; tags: N-terminal GST; dsDNA, one strand shown
# T7 sequence: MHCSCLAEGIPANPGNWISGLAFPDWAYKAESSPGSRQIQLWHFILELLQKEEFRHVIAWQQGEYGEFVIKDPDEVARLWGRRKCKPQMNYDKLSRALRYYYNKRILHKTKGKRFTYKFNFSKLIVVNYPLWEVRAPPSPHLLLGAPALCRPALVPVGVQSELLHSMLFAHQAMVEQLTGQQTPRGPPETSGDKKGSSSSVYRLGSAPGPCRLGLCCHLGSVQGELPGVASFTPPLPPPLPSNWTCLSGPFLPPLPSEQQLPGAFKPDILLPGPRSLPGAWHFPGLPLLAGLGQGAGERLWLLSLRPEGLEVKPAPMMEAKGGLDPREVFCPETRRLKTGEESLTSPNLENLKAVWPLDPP
# Outline: as §1
# ETS2 = target: T8, ETS2 (Homo sapiens, UniProt P15036 1-469); details: protein: recombinant; tags: N-terminal GST; dsDNA, one strand shown
# T8 sequence: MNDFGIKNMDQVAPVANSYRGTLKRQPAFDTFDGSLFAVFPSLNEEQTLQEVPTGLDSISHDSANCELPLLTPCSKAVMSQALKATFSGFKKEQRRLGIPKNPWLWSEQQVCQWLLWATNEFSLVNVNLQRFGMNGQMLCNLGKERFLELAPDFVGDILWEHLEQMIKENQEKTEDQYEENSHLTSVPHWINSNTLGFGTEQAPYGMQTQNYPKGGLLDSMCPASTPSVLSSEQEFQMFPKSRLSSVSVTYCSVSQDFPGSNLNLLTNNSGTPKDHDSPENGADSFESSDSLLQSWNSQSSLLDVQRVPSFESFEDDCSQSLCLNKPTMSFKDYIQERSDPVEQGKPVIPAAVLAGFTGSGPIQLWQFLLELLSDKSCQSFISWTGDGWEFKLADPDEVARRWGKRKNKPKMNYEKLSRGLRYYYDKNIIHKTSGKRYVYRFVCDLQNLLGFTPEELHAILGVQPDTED
# Outline: as §1
# SPDEF = target: T9, SPDEF (Homo sapiens, UniProt O95238 1-335); details: protein: recombinant; tags: N-terminal GST; dsDNA, one strand shown
# T9 sequence: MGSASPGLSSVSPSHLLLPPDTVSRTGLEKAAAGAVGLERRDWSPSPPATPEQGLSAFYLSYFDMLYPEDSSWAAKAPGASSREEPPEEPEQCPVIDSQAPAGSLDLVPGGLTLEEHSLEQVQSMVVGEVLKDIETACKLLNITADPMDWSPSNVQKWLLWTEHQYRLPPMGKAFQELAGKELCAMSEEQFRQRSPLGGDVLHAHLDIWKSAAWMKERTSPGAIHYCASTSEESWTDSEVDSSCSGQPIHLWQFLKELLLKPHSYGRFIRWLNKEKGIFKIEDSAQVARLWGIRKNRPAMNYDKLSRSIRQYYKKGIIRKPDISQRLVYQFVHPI
# Outline: as §1
# ETV7 = target: T10, ETV7 (Homo sapiens, UniProt Q9Y603 1-341); details: protein: recombinant; tags: N-terminal GST; dsDNA, one strand shown
# T10 sequence: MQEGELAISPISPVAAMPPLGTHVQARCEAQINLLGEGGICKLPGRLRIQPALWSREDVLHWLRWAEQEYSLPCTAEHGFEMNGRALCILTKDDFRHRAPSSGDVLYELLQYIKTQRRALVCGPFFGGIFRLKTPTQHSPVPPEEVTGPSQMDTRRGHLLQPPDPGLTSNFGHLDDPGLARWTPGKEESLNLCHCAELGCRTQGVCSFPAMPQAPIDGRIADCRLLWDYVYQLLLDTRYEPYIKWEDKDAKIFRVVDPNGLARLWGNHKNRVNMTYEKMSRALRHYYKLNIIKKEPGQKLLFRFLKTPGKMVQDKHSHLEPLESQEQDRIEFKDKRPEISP
# Outline: as §1
# ELF5 = target: T11, ELF5 (Homo sapiens, UniProt Q9UKW6-2 1-255); details: protein: recombinant; tags: N-terminal GST; dsDNA, one strand shown
# T11 sequence: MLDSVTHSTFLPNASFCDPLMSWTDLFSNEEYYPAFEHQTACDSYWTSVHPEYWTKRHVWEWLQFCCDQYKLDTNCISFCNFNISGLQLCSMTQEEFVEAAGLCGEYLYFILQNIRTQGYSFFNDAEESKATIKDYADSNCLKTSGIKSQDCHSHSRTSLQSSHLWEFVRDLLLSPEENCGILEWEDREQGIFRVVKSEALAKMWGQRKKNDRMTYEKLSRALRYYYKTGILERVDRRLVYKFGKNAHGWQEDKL
# Outline: as §1
# ETV3 = target: T12, ETV3 (Homo sapiens, UniProt P41162-2 1-143); details: protein: recombinant; tags: N-terminal GST; dsDNA, one strand shown
# T12 sequence: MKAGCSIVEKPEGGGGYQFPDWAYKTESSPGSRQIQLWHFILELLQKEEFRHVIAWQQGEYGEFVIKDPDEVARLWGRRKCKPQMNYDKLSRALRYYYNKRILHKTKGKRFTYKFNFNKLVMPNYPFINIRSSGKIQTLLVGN
# Outline: as §1
# ETV6 = ETV6 (Homo sapiens, UniProt P41212 1-452); details: protein: recombinant; tags: N-terminal GST; dsDNA, one strand shown
# Sequence of ETV6 (P41212 whole entry): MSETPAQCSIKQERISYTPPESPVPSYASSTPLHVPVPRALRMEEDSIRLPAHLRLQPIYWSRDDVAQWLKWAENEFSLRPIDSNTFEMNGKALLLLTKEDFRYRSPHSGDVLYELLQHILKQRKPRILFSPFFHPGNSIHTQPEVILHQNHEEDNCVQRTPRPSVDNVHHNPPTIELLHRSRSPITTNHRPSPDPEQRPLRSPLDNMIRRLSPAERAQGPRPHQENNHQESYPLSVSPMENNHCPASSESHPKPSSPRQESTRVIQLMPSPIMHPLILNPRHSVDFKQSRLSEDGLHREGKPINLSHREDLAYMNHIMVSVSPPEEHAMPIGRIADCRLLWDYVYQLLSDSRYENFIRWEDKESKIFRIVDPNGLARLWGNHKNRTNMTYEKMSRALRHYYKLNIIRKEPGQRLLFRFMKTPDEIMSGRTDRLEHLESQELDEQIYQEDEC
# Outline: as §1
sequence,measurement,setting,value
GTTCTA,binding signal,FEV,"1.26 fold enrichment (6-mer frequency, TF over GST control)"
same,binding signal,ETV5,"1.18 fold enrichment (6-mer frequency, TF over GST control)"
same,binding signal,HSF1,"2.94 fold enrichment (6-mer frequency, TF over GST control)"
same,binding signal,SPIC,"1.37 fold enrichment (6-mer frequency, TF over GST control)"
same,binding signal,ELF4,"1.31 fold enrichment (6-mer frequency, TF over GST control)"
same,binding signal,ELK4,"1.2 fold enrichment (6-mer frequency, TF over GST control)"
same,binding signal,ETV2,"1.17 fold enrichment (6-mer frequency, TF over GST control)"
same,binding signal,ELF3,"1.27 fold enrichment (6-mer frequency, TF over GST control)"
same,binding signal,CRX,"1.59 fold enrichment (6-mer frequency, TF over GST control)"
same,binding signal,ETV1,"1.11 fold enrichment (6-mer frequency, TF over GST control)"
same,binding signal,ERF,"1.27 fold enrichment (6-mer frequency, TF over GST control)"
same,binding signal,ETV3L,"1.2 fold enrichment (6-mer frequency, TF over GST control)"
same,binding signal,ETS2,"1.25 fold enrichment (6-mer frequency, TF over GST control)"
same,binding signal,SPDEF,"1.19 fold enrichment (6-mer frequency, TF over GST control)"
same,binding signal,ETV7,"1.2 fold enrichment (6-mer frequency, TF over GST control)"
same,binding signal,ELF5,"1.23 fold enrichment (6-mer frequency, TF over GST control)"
same,binding signal,ETV3,"1.19 fold enrichment (6-mer frequency, TF over GST control)"
same,binding signal,ETV6,"1.24 fold enrichment (6-mer frequency, TF over GST control)"
